# According to the supplement of paper PMC11219838:
# Tested on: Caenorhabditis elegans L1 (N2)
# Assay: survival and reproduction score of C. elegans L1 (0: 0-10 living worms, 1: 11-20, 2: 21-50, 3: >50, 4: overgrown) (score 0-4); higher = more worms, less nematicidal, active = 1 or less; extreme values may be limits of the assay
# Settings: 60 µM; 6 days; temperature: 20 °C
# Description: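 DODA library (846 commercial 1,3,4- and 1,2,4-oxadiazole compounds plus commercial nematicide controls) screened at a single dose of 60 µM (0.6% DMSO) in 96-well plates, two biological replicates. Read-outs: C. elegans N2 L1 survival/reproduction score at day 6, 20 °C (0: 0-10 worms, 1: 11-20, 2: 21-50, 3: >50, 4: overgrown/starved). C. elegans daf-2 dauer, D. dipsaci and M. hapla J2 mobility at day 5, 20 °C, and P. penetrans mobility at day 5, 20 °C, each relative to DMSO controls. M. hapla egg hatching at day 12, 25 °C, relative to the mean of 8 DMSO wells on the same plate.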
row,SMILES,survival and reproduction score
1,COc1ccccc1NC(=O)CSc1nnc(-c2ccccc2)o1,3.5 (inactive)
2,CCCCc1ccc(-c2nc(-c3cccnc3)no2)cc1,0 (active)
3,Cc1cc(OCc2nc(-c3ccccn3)no2)ccc1Br,4 (inactive)
4,COc1ccc(-c2nnc(SCC(=O)Nc3ccc(Br)cc3C(C)C)o2)cc1,4 (inactive)
5,COc1nc(C)ccc1-c1noc(-c2ccccc2Cl)n1,4 (inactive)
6,CNC(=O)c1ccccc1-c1nc(-c2ccccc2Cl)no1,4 (inactive)
7,CC1CCN(C(=O)CSc2nnc(-c3cccc(Cl)c3)o2)CC1,4 (inactive)
8,COc1ccc(-c2nnc(SCC(=O)Nc3ccc(Cl)c(Br)c3)o2)cc1,4 (inactive)
9,O=C(CSc1nnc(-c2cccc(Br)c2)o1)N1CCCCC1,4 (inactive)
10,c1csc(-c2nnc(-c3cccs3)o2)c1,2 (inactive)
11,COc1cccc(-c2noc(COc3ccc(Cl)cc3)n2)c1,4 (inactive)
12,COc1ccc(-c2nnc(SCc3cccc(C#N)c3)o2)cc1,4 (inactive)
13,Clc1ccc(-c2noc(-c3ccncc3)n2)cc1,3.5 (inactive)
14,Cc1ccc(-c2nnc(SCC(=O)Nc3ccccc3)o2)cc1,4 (inactive)
15,c1ccc(-c2noc(-c3cccs3)n2)cc1 [tioxazafen],0 (active)
16,O=C(Nc1cccc(-c2noc(-c3cccnc3)n2)c1)c1cccs1,4 (inactive)
17,Clc1cc(Br)ccc1OCc1nc(-c2ccccc2)no1,4 (inactive)
18,COc1ccc(-c2noc(COc3ccccc3)n2)cc1,0 (active)
19,COc1cccc(-c2nc(-c3ccc(Cl)cc3)no2)c1,4 (inactive)
20,O=C(CSc1nnc(-c2ccco2)o1)Nc1ccc(F)cc1,3.5 (inactive)

row,SMILES,survival and reproduction score
1,CC(=O)Nc1ccc(C(=O)CSc2nnc(-c3cccc(Br)c3)o2)cc1,4 (inactive)
2,Cc1cc(Br)ccc1OCc1nc(-c2cccnc2)no1,4 (inactive)
3,Cc1ccc(OCc2nc(-c3ccncc3)no2)cc1C,4 (inactive)
4,Clc1ccc(CSc2nnc(-c3ccccc3)o2)cc1Cl,4 (inactive)
5,Clc1ccc(CSc2nnc(-c3ccccn3)o2)cc1,4 (inactive)
6,Cc1cc(C)nc(SCc2nc(-c3ccccc3)no2)n1,4 (inactive)
7,O=C(CSc1nnc(-c2ccc(Cl)cc2)o1)NCc1ccccc1,4 (inactive)
8,O=C(CSc1nnc(-c2ccccc2)o1)Nc1cc(C(F)(F)F)ccc1Cl,4 (inactive)
9,COc1ccc(CCC(=O)Nc2ccc(-c3noc(-c4ccccc4C)n3)cc2)cc1,4 (inactive)
10,Cc1ccc(-c2nnc(SCC(=O)Nc3nccs3)o2)cc1,4 (inactive)
11,COc1cccc(-c2nc(-c3ccc(F)cc3)no2)c1,4 (inactive)
12,O=C(CSc1nnc(-c2ccc(Cl)cc2)o1)Nc1ccc(F)cc1,4 (inactive)
13,Cc1ccccc1-c1nc(-c2cccc(NC(=O)c3cccs3)c2)no1,4 (inactive)
14,COc1ccc(-c2noc(COc3ccc(C(C)(C)C)cc3Br)n2)cc1,4 (inactive)
15,Cc1ccc(OCc2nc(-c3ccc4c(c3)OCO4)no2)cc1C,4 (inactive)
16,COc1ccc(-c2nnc(SCc3csc(N)n3)o2)cc1,4 (inactive)
17,COc1ccc(-c2noc(-c3ccccc3C(=O)Nc3ccc(NC(C)=O)cc3)n2)cc1,4 (inactive)
18,COc1nc(C)ccc1-c1noc(-c2ccccc2Br)n1,4 (inactive)
19,c1ccc(COc2cccc(-c3nc(-c4cccnc4)no3)c2)cc1,2.5 (inactive)
20,Cc1ccc(C(=O)CSc2nnc(-c3ccccc3)o2)cc1,4 (inactive)
